From the supplement of paper PMC11732987, “Enantioselective OTUD7B fragment discovery through chemoproteomics screening and high-throughput optimisation” (Communications Chemistry, 2025)

Key:
Assay in all cases: log2 ratio of Biotin-Ahx-Ub-VS probe labelling (fragment/DMSO); higher = less target engagement (more negative = stronger competition), active = hit call of the paper (q ≤ 0.05, log2 ratio ≤ -1)
Conditions in all cases: compound concentration: 200 uM; treatment time: 3 h
[1] = biological target: USP34 (UniProt Q70CQ2)
Chain of USP34 (Q70CQ2 whole entry, the tested form may be a part): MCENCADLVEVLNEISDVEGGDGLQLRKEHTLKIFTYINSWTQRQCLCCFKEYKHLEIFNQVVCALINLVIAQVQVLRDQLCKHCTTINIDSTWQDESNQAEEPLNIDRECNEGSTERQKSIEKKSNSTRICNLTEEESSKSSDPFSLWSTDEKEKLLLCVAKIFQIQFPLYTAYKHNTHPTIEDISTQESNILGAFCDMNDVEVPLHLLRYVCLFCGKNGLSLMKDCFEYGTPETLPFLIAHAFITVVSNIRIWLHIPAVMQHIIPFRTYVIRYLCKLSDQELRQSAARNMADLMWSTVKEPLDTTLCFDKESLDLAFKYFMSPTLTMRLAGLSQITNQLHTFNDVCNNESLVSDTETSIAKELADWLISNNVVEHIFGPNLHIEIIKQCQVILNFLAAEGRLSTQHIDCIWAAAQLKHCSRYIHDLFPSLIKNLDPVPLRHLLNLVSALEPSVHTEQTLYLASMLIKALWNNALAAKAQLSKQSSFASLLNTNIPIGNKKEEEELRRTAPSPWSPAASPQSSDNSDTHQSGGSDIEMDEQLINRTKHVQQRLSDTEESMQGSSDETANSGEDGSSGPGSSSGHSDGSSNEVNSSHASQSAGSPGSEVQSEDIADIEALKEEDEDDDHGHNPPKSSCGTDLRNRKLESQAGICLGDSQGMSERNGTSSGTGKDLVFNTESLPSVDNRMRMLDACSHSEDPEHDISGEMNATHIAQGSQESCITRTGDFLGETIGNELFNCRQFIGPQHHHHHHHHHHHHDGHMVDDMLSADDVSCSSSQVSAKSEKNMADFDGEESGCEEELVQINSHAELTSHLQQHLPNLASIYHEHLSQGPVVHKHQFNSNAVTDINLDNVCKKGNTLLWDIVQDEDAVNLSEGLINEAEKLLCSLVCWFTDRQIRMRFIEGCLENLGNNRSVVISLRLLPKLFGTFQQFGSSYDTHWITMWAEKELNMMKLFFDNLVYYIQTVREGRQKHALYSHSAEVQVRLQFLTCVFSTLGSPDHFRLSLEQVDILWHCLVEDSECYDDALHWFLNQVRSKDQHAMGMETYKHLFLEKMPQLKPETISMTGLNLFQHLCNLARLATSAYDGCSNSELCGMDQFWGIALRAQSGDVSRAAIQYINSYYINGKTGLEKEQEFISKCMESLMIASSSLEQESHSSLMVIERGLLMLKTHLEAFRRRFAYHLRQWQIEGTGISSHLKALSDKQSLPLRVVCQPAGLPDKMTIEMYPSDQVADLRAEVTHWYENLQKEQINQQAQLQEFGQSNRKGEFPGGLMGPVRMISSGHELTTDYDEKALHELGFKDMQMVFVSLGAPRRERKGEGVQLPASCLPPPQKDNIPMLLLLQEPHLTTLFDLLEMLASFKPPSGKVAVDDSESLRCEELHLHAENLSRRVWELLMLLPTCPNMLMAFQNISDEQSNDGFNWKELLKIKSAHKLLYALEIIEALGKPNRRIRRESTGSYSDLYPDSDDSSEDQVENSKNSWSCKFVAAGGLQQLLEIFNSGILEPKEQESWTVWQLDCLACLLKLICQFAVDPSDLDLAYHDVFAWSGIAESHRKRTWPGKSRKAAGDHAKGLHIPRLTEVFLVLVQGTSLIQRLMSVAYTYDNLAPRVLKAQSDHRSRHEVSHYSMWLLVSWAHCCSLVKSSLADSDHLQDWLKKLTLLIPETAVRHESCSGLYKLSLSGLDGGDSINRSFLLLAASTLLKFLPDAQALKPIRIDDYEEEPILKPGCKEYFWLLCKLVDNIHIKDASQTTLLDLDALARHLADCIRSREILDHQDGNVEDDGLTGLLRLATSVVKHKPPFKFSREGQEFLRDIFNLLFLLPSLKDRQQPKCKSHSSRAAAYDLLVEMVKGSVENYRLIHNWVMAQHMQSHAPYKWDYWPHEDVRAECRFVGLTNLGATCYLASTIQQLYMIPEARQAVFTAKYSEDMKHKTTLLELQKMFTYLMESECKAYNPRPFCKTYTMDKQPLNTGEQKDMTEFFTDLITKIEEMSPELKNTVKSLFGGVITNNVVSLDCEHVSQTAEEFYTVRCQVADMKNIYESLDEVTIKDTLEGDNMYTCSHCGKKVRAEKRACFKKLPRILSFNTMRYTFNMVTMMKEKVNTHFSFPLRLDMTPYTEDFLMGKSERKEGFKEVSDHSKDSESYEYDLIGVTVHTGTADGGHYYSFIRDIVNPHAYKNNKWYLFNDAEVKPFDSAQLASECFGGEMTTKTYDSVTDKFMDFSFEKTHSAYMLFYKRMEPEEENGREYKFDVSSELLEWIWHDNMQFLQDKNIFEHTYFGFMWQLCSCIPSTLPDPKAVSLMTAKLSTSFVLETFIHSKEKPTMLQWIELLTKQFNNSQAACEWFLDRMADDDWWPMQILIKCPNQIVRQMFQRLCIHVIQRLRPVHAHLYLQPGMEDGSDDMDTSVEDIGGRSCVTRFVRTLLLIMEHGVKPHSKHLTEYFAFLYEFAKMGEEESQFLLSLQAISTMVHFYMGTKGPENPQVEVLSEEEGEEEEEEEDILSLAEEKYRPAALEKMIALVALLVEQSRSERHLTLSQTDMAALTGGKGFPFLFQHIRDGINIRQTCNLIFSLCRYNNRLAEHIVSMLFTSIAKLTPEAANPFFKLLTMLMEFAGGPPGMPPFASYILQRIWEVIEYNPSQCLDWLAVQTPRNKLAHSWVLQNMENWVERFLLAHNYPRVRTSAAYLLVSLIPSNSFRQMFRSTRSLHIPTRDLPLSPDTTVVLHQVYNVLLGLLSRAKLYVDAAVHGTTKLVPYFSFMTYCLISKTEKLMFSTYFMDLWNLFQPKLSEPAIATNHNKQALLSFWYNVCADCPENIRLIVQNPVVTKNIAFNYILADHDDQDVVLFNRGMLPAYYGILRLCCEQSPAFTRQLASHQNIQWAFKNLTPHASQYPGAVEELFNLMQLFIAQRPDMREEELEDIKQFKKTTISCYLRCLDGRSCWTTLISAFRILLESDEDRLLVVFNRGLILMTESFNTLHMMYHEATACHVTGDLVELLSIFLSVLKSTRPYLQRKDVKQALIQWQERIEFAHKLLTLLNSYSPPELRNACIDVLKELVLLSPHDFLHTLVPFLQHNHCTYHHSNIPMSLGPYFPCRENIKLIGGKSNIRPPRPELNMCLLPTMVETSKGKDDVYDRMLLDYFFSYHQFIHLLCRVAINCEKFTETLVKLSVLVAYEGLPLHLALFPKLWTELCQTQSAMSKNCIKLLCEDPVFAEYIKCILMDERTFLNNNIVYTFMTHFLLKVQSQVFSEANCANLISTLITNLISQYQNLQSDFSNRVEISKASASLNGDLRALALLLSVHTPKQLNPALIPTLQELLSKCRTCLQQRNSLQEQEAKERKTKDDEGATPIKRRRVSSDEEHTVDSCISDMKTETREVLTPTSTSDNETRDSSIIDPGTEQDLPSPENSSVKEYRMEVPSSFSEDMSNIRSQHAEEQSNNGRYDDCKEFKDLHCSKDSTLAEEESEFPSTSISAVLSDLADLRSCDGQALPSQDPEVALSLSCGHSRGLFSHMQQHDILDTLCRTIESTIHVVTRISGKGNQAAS
Method in brief: (§1)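 HEK293T lysate (495 µg per sample, in Tris/CHAPS/IGEPAL buffer with protease inhibitors) was exposed in triplicate for 3 h to fragment at 200 µM or to vehicle, then to Biotin-Ahx-Ub-VS at 0.5 µM final for 1 h. Labelled DUBs were enriched on NeutrAvidin, digested with LysC and trypsin, and analysed by diaPASEF LC-MS/MS. Spectronaut label-free quantities were normalised to the global median, and values are average log2 ratios of fragment over vehicle from an unpaired t-test. Only proteins with ≥2 unique peptides were used.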

[2] = biological target: T1, USP36 (UniProt Q9P275)
T1 sequence (whole entry): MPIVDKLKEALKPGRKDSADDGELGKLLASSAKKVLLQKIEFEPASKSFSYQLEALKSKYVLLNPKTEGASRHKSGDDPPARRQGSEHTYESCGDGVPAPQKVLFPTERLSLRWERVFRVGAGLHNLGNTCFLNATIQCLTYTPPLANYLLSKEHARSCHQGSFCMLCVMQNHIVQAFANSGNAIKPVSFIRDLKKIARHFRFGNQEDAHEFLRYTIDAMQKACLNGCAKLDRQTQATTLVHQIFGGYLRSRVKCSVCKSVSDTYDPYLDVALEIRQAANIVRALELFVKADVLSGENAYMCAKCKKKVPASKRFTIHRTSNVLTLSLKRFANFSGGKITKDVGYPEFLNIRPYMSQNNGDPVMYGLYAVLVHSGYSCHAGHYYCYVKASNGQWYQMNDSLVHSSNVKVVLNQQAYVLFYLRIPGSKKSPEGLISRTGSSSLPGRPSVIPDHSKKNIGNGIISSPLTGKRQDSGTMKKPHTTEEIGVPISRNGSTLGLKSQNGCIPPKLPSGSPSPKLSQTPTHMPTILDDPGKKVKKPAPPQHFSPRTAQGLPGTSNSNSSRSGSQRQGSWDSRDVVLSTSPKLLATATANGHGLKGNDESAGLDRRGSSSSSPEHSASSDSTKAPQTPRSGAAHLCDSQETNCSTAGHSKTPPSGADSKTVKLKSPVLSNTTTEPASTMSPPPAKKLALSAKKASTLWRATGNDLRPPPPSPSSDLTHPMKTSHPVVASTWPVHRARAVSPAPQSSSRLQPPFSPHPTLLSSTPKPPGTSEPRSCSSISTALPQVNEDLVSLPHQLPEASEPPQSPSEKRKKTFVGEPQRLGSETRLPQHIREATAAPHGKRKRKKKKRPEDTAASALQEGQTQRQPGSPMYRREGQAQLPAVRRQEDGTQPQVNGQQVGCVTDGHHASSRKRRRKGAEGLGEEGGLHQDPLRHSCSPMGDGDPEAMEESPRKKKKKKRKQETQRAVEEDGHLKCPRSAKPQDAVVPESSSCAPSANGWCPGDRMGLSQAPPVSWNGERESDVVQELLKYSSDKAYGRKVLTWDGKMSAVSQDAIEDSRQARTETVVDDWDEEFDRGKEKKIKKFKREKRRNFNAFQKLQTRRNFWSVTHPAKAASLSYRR
Method in brief: as §1

[3] = biological target: T2, USP38 (UniProt Q8NB14)
T2 sequence (whole entry): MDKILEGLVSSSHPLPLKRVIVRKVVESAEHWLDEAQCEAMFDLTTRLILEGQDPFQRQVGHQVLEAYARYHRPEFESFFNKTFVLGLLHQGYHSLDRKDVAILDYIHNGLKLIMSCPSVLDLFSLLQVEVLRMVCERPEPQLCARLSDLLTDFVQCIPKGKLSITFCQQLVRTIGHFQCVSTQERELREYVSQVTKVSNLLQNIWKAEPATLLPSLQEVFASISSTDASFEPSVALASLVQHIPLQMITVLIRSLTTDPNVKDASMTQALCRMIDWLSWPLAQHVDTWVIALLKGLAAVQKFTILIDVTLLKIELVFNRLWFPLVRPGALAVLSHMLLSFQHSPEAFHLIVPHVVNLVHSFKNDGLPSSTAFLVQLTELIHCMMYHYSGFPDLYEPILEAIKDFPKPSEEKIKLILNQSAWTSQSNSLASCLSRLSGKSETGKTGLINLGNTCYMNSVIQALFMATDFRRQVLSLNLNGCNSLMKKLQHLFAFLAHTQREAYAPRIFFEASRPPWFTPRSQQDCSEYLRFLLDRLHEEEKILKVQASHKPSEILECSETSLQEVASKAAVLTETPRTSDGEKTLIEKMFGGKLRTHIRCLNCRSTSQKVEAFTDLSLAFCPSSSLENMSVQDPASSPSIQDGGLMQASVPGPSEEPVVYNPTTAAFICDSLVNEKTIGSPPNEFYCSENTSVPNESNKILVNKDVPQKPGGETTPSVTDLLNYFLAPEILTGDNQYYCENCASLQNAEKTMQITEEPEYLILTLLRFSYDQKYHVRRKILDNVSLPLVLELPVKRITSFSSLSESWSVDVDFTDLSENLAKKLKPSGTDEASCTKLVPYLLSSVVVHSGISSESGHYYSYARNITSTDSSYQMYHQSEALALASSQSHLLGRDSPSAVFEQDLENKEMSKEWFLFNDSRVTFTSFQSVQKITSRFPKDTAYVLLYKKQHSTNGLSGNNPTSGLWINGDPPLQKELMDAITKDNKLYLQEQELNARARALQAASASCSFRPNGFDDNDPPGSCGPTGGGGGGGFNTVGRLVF
Method in brief: as §1

[4] = biological target: T3, USP39 (UniProt Q53GS9)
T3 sequence (whole entry): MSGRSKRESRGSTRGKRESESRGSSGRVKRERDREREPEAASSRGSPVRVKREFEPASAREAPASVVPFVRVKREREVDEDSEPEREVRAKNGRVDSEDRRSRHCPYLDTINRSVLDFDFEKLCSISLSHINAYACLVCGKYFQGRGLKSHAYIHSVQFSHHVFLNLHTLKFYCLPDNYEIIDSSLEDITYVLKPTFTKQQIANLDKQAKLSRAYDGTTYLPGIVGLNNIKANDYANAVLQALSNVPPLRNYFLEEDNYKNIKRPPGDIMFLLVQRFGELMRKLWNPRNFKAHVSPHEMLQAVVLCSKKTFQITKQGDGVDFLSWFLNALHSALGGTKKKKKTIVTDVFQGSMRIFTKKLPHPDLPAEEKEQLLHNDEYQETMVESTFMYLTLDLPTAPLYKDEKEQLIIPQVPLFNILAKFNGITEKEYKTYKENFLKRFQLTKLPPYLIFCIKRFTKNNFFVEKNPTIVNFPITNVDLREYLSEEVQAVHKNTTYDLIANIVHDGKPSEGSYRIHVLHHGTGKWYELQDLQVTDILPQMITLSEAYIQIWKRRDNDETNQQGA
Method in brief: as §1

[5] = biological target: T4, USP4 (UniProt Q13107)
T4 sequence (whole entry): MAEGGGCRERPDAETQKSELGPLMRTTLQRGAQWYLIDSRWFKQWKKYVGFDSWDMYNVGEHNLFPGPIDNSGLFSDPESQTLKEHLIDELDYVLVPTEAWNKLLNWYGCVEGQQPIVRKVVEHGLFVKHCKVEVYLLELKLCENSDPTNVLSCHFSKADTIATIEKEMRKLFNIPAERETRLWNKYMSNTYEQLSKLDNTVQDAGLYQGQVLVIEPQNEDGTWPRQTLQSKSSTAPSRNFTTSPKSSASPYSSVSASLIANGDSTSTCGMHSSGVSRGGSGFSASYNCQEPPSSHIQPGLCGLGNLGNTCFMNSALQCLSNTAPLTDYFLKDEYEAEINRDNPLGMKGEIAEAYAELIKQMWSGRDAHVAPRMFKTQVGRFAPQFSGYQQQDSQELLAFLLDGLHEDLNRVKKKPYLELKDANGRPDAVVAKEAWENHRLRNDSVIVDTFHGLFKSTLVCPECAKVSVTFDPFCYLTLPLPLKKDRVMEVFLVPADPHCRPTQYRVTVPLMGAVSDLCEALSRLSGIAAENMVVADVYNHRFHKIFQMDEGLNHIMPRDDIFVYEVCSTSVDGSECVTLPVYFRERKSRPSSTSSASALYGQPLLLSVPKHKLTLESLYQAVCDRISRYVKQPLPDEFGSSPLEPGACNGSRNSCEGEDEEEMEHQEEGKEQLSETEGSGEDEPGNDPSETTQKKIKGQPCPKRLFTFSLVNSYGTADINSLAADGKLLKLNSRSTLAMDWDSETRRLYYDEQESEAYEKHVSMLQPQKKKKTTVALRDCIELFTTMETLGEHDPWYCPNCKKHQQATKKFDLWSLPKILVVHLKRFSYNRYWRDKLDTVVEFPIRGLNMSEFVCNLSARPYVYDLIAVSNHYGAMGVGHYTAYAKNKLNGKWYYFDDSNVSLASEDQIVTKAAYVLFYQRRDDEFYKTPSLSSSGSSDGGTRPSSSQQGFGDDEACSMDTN
Method in brief: as §1

Measured: log2 ratio of Biotin-Ahx-Ub-VS probe labelling

O=C(CCl)NCc1ccc2c(c1)OCO2
inactive: [1] 0.112 | [2] 0.129 | [3] -0.0864 | [4] 0.0456 | [5] 0.0604
